Source: PubChem BioAssay (Tox21)
Results filed as inconclusive are left out. Where a call stands in place of a potency, no number is given. Calls of active or inactive are those of the source. The call rests on the fitted dose curve; in most records, active means well fitted cell-killing curve with a large enough effect in the repeat runs; inconclusive means weak or mixed curves, or effect the other way; inactive means flat fitted curve, though single readings scatter.

Experiment: qHTS assay to identify small molecule agonists of the androgen receptor (AR) signaling pathway in the presence of an antagonist - cell viability counter screen (AID 1259379); further: nearly all actives have a fitted effect of over 25% in size
Details: MDA-kb2 viability, CellTiter-Fluor, 16 h; series mostly up to 92.4 µM
Excerpt: National Center for Advancing Translational Sciences [NCATS]
NIH Chemical Genomics Center [NCGC]
U.S. Environmental Protection Agency [EPA]
National Institutes of Environmental Health Sciences [NIEHS]
National Toxicology Program [NTP]
U.S. Food and Drug Administration [FDA]
Androgen receptor (AR) is an important member of nuclear receptor family. Its signaling plays a critical role in AR-dependent prostate cancer and other androgen related diseases. Considerable attention has been given in the past decades to develop methods to study and screen for the environmental chemicals that have the potential to interfere with metabolic homeostasis, reproduction, developmental and behavioral functions. Therefore AR binding assay for screening against androgen agonists and antagonists can be used to identify potential endocrine disruptors.
MDA-kb2 cells (from ATCC, deposited by Wilson et al.) are human breast carcinoma cells that were stably transfected with a luciferase reporter gene under control of the MMTV promoter that contains response elements for both androgen receptor (AR) and glucocorticoid receptor (GR). This particular screening for measuring luciferase reporter gene activity using MDA-kb2 cells against Tox21 10K library compounds is a confirmation study on agonist mode screening in the presence of AR-antagonist compound (Nilutamide) at 3.0uM final concentration. The cytotoxicity of the compounds was tested in parallel by measuring the cell viability using CellTiter-Fluor assay system (Promega, Madison, WI) in the same wells.
Tox21 Assay Protocol Summary:
MDA-kb2 cells (cells cultured without CO2) were dispensed at 3,000 cells/well in 4uL of culture medium into white wall/solid-bottom 1536-well plates (Corning Life Sciences, Corning, NY) using a Multidrop Combi (Thermo Fisher Scientific Inc., Waltham, MA) dispenser. The assay plates were incubated at 37C and 0% CO2 for 5hr. One uL of 3.0uM (final concentration) Nilutamide or assay buffer was added using two separate tips of Flying Reagent Dispenser (FRD, Aurora Discovery, San Diego, CA). Then 23nL of compounds dissolved in DMSO at 15 concentrations and positive controls were transferred to the assay plates using a Pintool station (Wako, San Diego, CA). The assay plates were incubated at 37C and 0% CO2 for 16 hr. After 15hr incubation at 37C, 1uL/well CellTiter-Fluor reagent (Promega Corporation) was added to each well of the assay plates using FRD. After 1hr incubation at 37C and 0% CO2, the fluorescence signal was measured using a ViewLux plate reader (PerkinElmer, Shelton, CT).
Potency means the concentration at half of the fitted maximal effect.

SMILES | Potency
CCc1c(Br)c(Br)c(Br)c(Br)c1Br | inactive
CCc1c(C(=O)O)c(=O)cnn1-c1ccc(Cl)cc1 | inactive
O=C(O)c1cccc(Cl)n1 | inactive
CN1CN(C)CN(C)C1 | inactive
COc1cc(C(=O)NS(=O)(=O)c2ccccc2C)ccc1Cc1cn(C)c2ccc(NC(=O)OC3CCCC3)cc12 | inactive
CNC(=O)c1cc(Oc2ccc(NC(=O)Nc3ccc(Cl)c(C(F)(F)F)c3)cc2)ccn1 | 29.8 µM (active)
Cc1ccc(-n2[nH]c(C)c(N=Nc3cccc(-c4cccc(C(=O)O)c4)c3O)c2=O)cc1C | 29.8 µM (active)
C/C=C/C(=O)Oc1c(CCCCCC(C)C)cc([N+](=O)[O-])cc1[N+](=O)[O-] | 15.4 µM (active)
CC1(C)COCN1 | inactive
CN(C)CCCN1c2ccccc2CCc2ccccc21 | 61.1 µM (active)
NC1(c2ccc(-c3nc4ccn5c(=O)[nH]nc5c4cc3-c3ccccc3)cc2)CCC1 | 16.8 µM (active)
O=C(O)Cc1ccc(OCCNC[C@H](O)c2ccccc2)cc1 | inactive
O=c1cccc[nH]1 | inactive
CN(C)CCOC(c1ccccc1)c1ccccc1 (tested in a mixture with another compound) | inactive
CCC1CCCCC1 | inactive
CC(=O)c1ccccc1N | inactive
NC(=O)c1nc(-c2cccc(-c3cc(F)ccc3OCC(F)(F)C(F)(F)F)c2)n[nH]1 | inactive
c1cc2c3c(c1)ccc1cccc(c13)C2 | inactive
CCc1cccc(C)c1 | inactive
CCN(CC)c1cccc(C)c1 | inactive

SMILES | Potency
O=C(O)CC(=O)O | inactive
CCOC(/C=C(\C)CCC=C(C)C)OCC | inactive
CC(=O)OC(OC(C)=O)c1ccc([N+](=O)[O-])o1 | 62.2 µM (active)
CCCCCCCC(=O)OCC | inactive
Clc1nc2ccccc2s1 | inactive
COc1ccccc1C=O | inactive
O=C1c2c(O)ccc(O)c2C(=O)c2c(NCCNCCO)ccc(NCCNCCO)c21 | 11.9 µM (active)
Oc1ccc(-c2ccccc2)c(Cl)c1 | inactive
CCCCCCCCCCCC(=O)N(CC)CC | inactive
Clc1cccnc1 | inactive
C/C=C/C(=O)C1=C(C)CCCC1(C)C | inactive
c1ccc(Sc2ccccc2)cc1 | inactive
O=C(O)CCn1c2c(c3ccccc31)C[C@H](NS(=O)(=O)c1ccc(F)cc1)CC2 | inactive
CC(C)(C)c1cc(/C=C2\SC(=N)NC2=O)cc(C(C)(C)C)c1O | inactive
Cn1cccc1 | inactive
C[C@@]12C(=O)OC(=O)[C@]1(C)C1CCC2O1 | 5.96 µM (active)
CC1CCCCN1CCCOC(=O)c1ccc(OC2CCCCC2)cc1 (stereo not given) | 26.6 µM (active)
Cc1cncc(C)c1 | inactive
CC(C)(c1cc(Br)c(O)c(Br)c1)c1cc(Br)c(O)c(Br)c1 | inactive
CCc1ccc(C)nc1 | inactive
